# Whole data set: some 35,000 sequences, median “fluorescence intensity (a.u.)” near 10,000, cut for the highest 2% near 52,000. Only a selection was taken, and the highest values are over-represented in it overall.
# Biological target: T1, OsWOX13 (Oryza sativa, UniProt Q5QMM3 1-267)
# T1 sequence: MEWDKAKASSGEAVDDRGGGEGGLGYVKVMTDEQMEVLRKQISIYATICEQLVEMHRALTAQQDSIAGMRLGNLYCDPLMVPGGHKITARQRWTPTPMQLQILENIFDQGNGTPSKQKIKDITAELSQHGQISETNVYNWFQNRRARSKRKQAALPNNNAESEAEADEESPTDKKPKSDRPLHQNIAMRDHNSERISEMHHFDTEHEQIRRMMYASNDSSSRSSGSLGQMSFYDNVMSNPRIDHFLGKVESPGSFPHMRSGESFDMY
# Test: protein-binding microarray (RPBM); PBS, 2% BSA, 51.3 ng/ul salmon testes DNA, 50 uM zinc acetate, 200 nM TF, 25 C, 1 h; high values mean tight binding
# Settings: protein: recombinant; tags: N-terminal polyhistidine and DsRed monomer fusion (pET32a); label: CyDye5-dUTP incorporated in the synthesized complementary strand; 3' TTTTT single-stranded linker to array surface; dsDNA, one strand shown
# Method in brief: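 Using Ni–NTA, transcription factors fused N-terminally to polyhistidine and DsRed were purified after expression in E. coli BL21-CodonPlus. These were incubated at 200 nM with a blocked, double-stranded custom Agilent array for 1 h at 25 °C in a buffer containing 50 µM zinc acetate, and the array was washed. The binding signal is per-feature fluorescence intensity (arbitrary units) on an Axon 4000B scanner.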
row,Sequence,binding signal
1,CTGGATTGGTGATTGATTATCCGAGCAAGCAAAGACGATGCGGAGTCACCTAGTGCAG,63800 fluorescence intensity (a.u.)
2,GTCATTGATTGATCAAGGGATCAATGCAAAACAACGCATTCGGAGTCACCTAGTGCAG,20300 fluorescence intensity (a.u.)
3,ACTACTAAGTTAATTGCATTTTACTTCTCTCTCAATCTCGCGGAGTCACCTAGTGCAG,10000 fluorescence intensity (a.u.)
4,GTGATAATTTAGTTACTAAACATGTTGTGAAACTTTATCTCGGAGTCACCTAGTGCAG,3720 fluorescence intensity (a.u.)
5,CACCATTGCATGATTGCATCTGCATCACTGCATGCCAACGCGGAGTCACCTAGTGCAG,5680 fluorescence intensity (a.u.)
6,GTCAAATTTATGGCATTGATAGAGTTTTAGTAGGGGTGTTCGGAGTCACCTAGTGCAG,21000 fluorescence intensity (a.u.)
7,GTCGAAAATTATATCGGAATTAGCAGAGTGTGGCATAGCACGGAGTCACCTAGTGCAG,4260 fluorescence intensity (a.u.)
8,ATGGAAATTGATTAGGAGATTATTGATGCGATAAGTAGTACGGAGTCACCTAGTGCAG,37000 fluorescence intensity (a.u.)
9,ATCGGCATGTTCACCAGCTCTGATTGGTAGTACGATTTTACGGAGTCACCTAGTGCAG,5140 fluorescence intensity (a.u.)
10,AGAAATTGAACGTGATTAACGGGGAGGGCACTAGTGAGGCCGGAGTCACCTAGTGCAG,53000 fluorescence intensity (a.u.)
11,ATCACATAAAATTCCAGGGTTAATTGGATCCATGCTACTGCGGAGTCACCTAGTGCAG,8150 fluorescence intensity (a.u.)
12,AGTTAATGAAATAATGCCAGCCTGCTGTCTTCTGATTATCCGGAGTCACCTAGTGCAG,6010 fluorescence intensity (a.u.)
13,TAATTAATTAATTGATTGATTGATTTGAAACTGATTAATTCGGAGTCACCTAGTGCAG,56200 fluorescence intensity (a.u.)
14,TCTAATTAGTAAACTGTAGTAGTGAGCAAATTGTACTAGACGGAGTCACCTAGTGCAG,20900 fluorescence intensity (a.u.)
15,AGTAAAATGATTTGTAGTGTTAATAATAAAGAATAAATTACGGAGTCACCTAGTGCAG,10000 fluorescence intensity (a.u.)
16,TTGTTAATTACCTTGTTTAATTAATTTCGCTAGCTTAGATCGGAGTCACCTAGTGCAG,44700 fluorescence intensity (a.u.)
17,TACTAATCATAGACTAATTAGGCTCAAAAGATTCGTCTCACGGAGTCACCTAGTGCAG,31300 fluorescence intensity (a.u.)
18,GAGAAATGGTAATTTAGCATGCTTATATATTGAGGTTTAGCGGAGTCACCTAGTGCAG,8510 fluorescence intensity (a.u.)
19,GTGACTGACTGATGATAAATTTGATAATACGCGTCGTTAGCGGAGTCACCTAGTGCAG,63100 fluorescence intensity (a.u.)
20,TTGATTAGATGCGCTGTGTGGCTTCTTGTTCAGTGACAGGCGGAGTCACCTAGTGCAG,32400 fluorescence intensity (a.u.)
21,ATTAATTGAGTTTTATTTTATTGTAAATTTGATTTAATAGCGGAGTCACCTAGTGCAG,37200 fluorescence intensity (a.u.)
22,TGTTTTGATTGTTTCTTATTACTCCCTCCGATTATAAATACGGAGTCACCTAGTGCAG,25500 fluorescence intensity (a.u.)

row,Sequence,binding signal
1,GGTTTAATTAATTAATCGCGCCAACCCAGATGCTAATCAGCGGAGTCACCTAGTGCAG,50200 fluorescence intensity (a.u.)
2,AGGGTGATTGACAGGTGGGTCCATCCCCTCACATGCCAGGCGGAGTCACCTAGTGCAG,64800 fluorescence intensity (a.u.)
3,AGAATTGATTAGCTCTTGTTTCTATCATGTTAAACACATTCGGAGTCACCTAGTGCAG,33000 fluorescence intensity (a.u.)
4,TGTGATTAGTTCTAATTTAATATAGCAAGAACTAGTGGATCGGAGTCACCTAGTGCAG,53800 fluorescence intensity (a.u.)
5,CATGATTTGACAATATGGTGATACAGTAAATATTTGCTAACGGAGTCACCTAGTGCAG,40600 fluorescence intensity (a.u.)
6,ATTAATCGCTAATTAGGATAATTAATCACTAATTAGTATTCGGAGTCACCTAGTGCAG,43700 fluorescence intensity (a.u.)
7,TTAGCGTCTAATTATAGGATTATTTATGATAATATTCGTCCGGAGTCACCTAGTGCAG,5680 fluorescence intensity (a.u.)
8,TAATTAATAATTAATTAATTATGTGTTAATTGCTTGCTCCCGGAGTCACCTAGTGCAG,65500 fluorescence intensity (a.u.)
9,CACATCAACCTGCACCAATCATGCCATCGAGATCACAACACGGAGTCACCTAGTGCAG,3970 fluorescence intensity (a.u.)
10,ATCTCCAAAATTTTAAATTTTAATTAAAACCTAACTTACACGGAGTCACCTAGTGCAG,6930 fluorescence intensity (a.u.)
11,ATGAGCCTAACCATTTCTAGTGTTACTTACTCCATTTCAGCGGAGTCACCTAGTGCAG,64200 fluorescence intensity (a.u.)
12,GATAATTTGAACCATAGATTTATCATTCAAAGGCTATAAACGGAGTCACCTAGTGCAG,9720 fluorescence intensity (a.u.)
13,GCGAAATTAATCTTTTGGTTGTTTCTACCTTTGCTCTGATCGGAGTCACCTAGTGCAG,5540 fluorescence intensity (a.u.)
14,GACAGGATTATCACCTATTTGTCAACAGTTCACCAGGAGCCGGAGTCACCTAGTGCAG,3360 fluorescence intensity (a.u.)
15,TAAATTGAATGGTTTTGTAAGTTGAGGGACGTCATATATCCGGAGTCACCTAGTGCAG,21500 fluorescence intensity (a.u.)
16,AATCAGCTCTAAATTTAAATTGTGGCTGATAAATACGAGTCGGAGTCACCTAGTGCAG,4450 fluorescence intensity (a.u.)
17,AGGCCCAATTACTGATCGAAATTTCGATGATTTCGATCGACGGAGTCACCTAGTGCAG,18500 fluorescence intensity (a.u.)
18,CCTGCATCATCAATCTGCCTACATATCGATCGATTGATCTCGGAGTCACCTAGTGCAG,4630 fluorescence intensity (a.u.)
19,GCTCTGATTAATTTCAAACTTCGATTATGGACTAGTCAACCGGAGTCACCTAGTGCAG,53400 fluorescence intensity (a.u.)
20,ACGGATTAATTAGGCTTAATAAATTTGCCTCGCGGTTTCTCGGAGTCACCTAGTGCAG,39200 fluorescence intensity (a.u.)
21,ATATAAATCAAATTTACAACTTTGCTGTAGCTATAATTTGCGGAGTCACCTAGTGCAG,7160 fluorescence intensity (a.u.)
